NCOA2 inhibitor – inhibition of GAL4-SRC2 driven luciferase reporter, primary screen, SRC2 inhibitor project, cell-based, luminescence. Nuclear receptor coactivator 2 (Homo sapiens), Q15596. HEK293 GAL4-SRC2 luciferase reporter. inhibition, % at 9 µM. 370,000 tested, 0.17% active. AID 651957, 2012;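 active means inhibition above the mean inhibition of all tested compounds plus 3 SD, set per campaign, cut at about 52% in these data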;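 further: 0% = DMSO treated cells and 100% = cells given Gossypol at 36 µM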
Gli-Sufu block – Gli-Sufu pathway antagonists, primary screen, luciferase luminescence, Sufu-KO-LIGHT cells, uHTS | 340,000 tested, 0.74% active | inhibition, % at 5 µM | AID 588413, 2011 | Sufu-KO-LIGHT fibroblasts, Gli luciferase reporter luminescence;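 active means inhibition above about 55%, limit read from the data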;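 further: 0% = DMSO-treated cells and 100% = wells with medium but no cells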
SRC1 inh – SRC1 coactivator transcriptional activity inhibitors, primary screen, cell-based, luminescence; Nuclear receptor coactivator 1 (Homo sapiens), Q15788; HEK293 GAL4-SRC1 luciferase reporter; inhibition, % at 3.6 µM; 360,000 tested, 0.12% active; AID 588354, 2011;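 active means inhibition above the campaign mean plus 3 SD, with each screening campaign given its own cutoff, cut at about 60% in these data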;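 further: 0% = DMSO treated cells and 100% = gossypol at 36 µM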
Target sequence (Q15788 whole entry, looked up, the tested form may be a part): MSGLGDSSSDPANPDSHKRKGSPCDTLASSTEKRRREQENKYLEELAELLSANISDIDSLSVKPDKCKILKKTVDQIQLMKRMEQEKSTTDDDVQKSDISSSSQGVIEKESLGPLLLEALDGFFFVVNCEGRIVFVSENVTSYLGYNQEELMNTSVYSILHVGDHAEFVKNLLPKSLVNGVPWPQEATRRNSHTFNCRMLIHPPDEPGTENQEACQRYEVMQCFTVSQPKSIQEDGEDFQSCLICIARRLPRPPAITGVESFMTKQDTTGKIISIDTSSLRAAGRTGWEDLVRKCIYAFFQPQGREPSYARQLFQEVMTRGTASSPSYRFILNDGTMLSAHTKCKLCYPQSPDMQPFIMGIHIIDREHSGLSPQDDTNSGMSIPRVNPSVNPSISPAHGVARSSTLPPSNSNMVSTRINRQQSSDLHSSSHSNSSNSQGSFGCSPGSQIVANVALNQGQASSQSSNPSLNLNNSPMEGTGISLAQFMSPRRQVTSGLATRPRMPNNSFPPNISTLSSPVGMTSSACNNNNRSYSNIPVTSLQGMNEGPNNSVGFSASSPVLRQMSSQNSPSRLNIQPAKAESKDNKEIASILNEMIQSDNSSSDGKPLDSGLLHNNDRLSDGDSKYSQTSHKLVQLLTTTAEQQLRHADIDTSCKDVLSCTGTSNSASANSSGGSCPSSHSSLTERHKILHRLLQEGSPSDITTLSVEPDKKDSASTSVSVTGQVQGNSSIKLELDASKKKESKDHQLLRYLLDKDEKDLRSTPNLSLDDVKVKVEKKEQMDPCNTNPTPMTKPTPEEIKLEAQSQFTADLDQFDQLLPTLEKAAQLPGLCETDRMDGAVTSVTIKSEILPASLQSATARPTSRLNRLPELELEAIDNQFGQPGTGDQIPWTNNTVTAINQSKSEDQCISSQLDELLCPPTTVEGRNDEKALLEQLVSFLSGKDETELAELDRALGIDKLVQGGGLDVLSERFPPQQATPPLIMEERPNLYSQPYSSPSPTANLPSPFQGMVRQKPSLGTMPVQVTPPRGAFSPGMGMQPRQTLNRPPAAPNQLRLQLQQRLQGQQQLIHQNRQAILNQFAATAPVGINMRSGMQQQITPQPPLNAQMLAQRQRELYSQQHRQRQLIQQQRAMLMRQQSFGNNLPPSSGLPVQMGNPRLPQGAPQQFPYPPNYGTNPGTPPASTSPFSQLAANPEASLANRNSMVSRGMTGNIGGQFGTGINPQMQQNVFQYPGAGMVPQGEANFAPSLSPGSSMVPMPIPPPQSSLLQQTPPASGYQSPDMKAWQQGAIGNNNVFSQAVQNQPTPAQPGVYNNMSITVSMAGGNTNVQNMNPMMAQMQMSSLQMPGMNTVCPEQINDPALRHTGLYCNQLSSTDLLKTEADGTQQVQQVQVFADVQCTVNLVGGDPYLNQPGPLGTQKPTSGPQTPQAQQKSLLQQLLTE
COUP-TFII inh – NR2F2 transcriptional activity inhibitors, primary screen, cell-based, luciferase reporter, HEK293T, luminescence; COUP transcription factor 2 (Homo sapiens), P24468; HEK293T NGFI-A luciferase reporter; inhibition, % at 8.6 µM; 370,000 tested, 0.7% active; AID 686940, 2013;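 active means inhibition above a per-plate cutoff, mean inhibition of test wells between control levels plus 3 SD, cut at about 38% in these data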;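 further: cells cotransfected with COUP-TFII expression vector driving the NGFI-A reporter; 0% = median of COUP-TF2 test wells and 100% = reporter-only cells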
SRC3 inh – SRC3 coactivator transcriptional activity inhibitors, primary screen, cell-based, luminescence. inhibition, % at 3.6 µM. HEK293 GAL4-SRC3 luciferase reporter. Nuclear receptor coactivator 3 (Homo sapiens), Q9Y6Q9. AID 588352, 2011. 360,000 tested, 0.17% active;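 active means inhibition above a per-campaign cutoff, the mean of all compounds plus 3 SD, cut at about 60% in these data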;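 further: 0% = DMSO-treated cells and 100% = gossypol-treated cells at 36 µM; higher means less SRC3-driven luciferase light from the GAL4 reporter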
NR5A2 inv ag – LRH-1 (NR5A2) inverse agonists, primary screen, cell-based, luminescence, HEK293T, StAR-luciferase reporter. Nuclear receptor subfamily 5 group A member 2 (Homo sapiens), O00482. LRH-1 transfected, 24 h. inhibition, % at 3.6 µM. 360,000 tested, 0.13% active. AID 602396, 2012;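 active means inhibition above the mean inhibition of all tested compounds plus 3 SD, cut at about 73% in these data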;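 further: 0% = DMSO wells and 100% = reporter-only cells lacking LRH-1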
Gli antag conf – Gli-SUFU pathway antagonists, confirmation, single concentration, luciferase luminescence, Sufu-KO-LIGHT cells; shares compounds with Gli-Sufu block; Gli luciferase reporter; inhibition, % at 5 µM; 2,500 tested, 40% active;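 active means mean inhibition at 5 µM reaching about 45%, limit read from the data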;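 further: plate controls were DMSO-treated cells for no effect and wells lacking cells for full effect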
SufuKO cytotox – cytotoxicity in Sufu-KO-LIGHT cells, confirmation, cytotoxicity control for Gli-SUFU antagonist project, cell-based, ATP luminescence, single concentration; shares compounds with Gli-Sufu block; cytotoxicity, % at 5 µM; 2,500 tested, 32% active;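 active means mean cytotoxicity at 5 µM above about 25%, limit read from the data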;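 further: cells exposed to compound overnight for roughly 16 to 18 hours; plate controls were DMSO wells with cells for no effect and medium without cells for full effect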
Wnt3a counter – Wnt3a reporter signal inhibition, confirmation, counter-screen for Gli-SUFU antagonist project, Wnt-LIGHT cells, luminescence, single concentration | shares compounds with Gli-Sufu block | Wnt3a-driven luciferase reporter | inhibition, % at 6.25 µM | 2,500 tested, 20% active | AID 651995, 2013;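 active means mean inhibition above about 25%, limit read from the data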
* marks the source's active call; other numbers are inactive results; · = not tested or not shown. This is a sample that favours compounds with a hit; in the whole collection about 1.3% have one here.

SMILES | NCOA2 inhibitor | Gli-Sufu block | SRC1 inh | COUP-TFII inh | SRC3 inh | NR5A2 inv ag | Gli antag conf | SufuKO cytotox | Wnt3a counter
Cn1c(SCC(=O)N(Cc2ccccc2)C(C)(C)C)nc2ccccc21 | · | 58* | -5 | · | 12 | -3 | 15 | 4 | -15
O[C@H](COc1cccc(Cl)c1)CN1CCC(C(O)(c2ccccc2)c2ccccc2)CC1 | 26 | · | · | -3 | · | · | · | · | ·
Cc1ccc([N+](=O)[O-])cc1N=Nc1c(-c2ccc([N+](=O)[O-])cc2)[nH]n(C(N)=S)c1=O | · | 58* | -9 | · | -2 | 17 | 60* | 3 | 47*
CCc1ccc2c(c1)CCCN2C(=O)c1ccccc1C(=O)O | 9 | 51 | -29 | 4 | -3 | 10 | 27 | 1 | -60
CN(C)C(=O)c1cccc(-c2ccc3nncn3c2)c1 | -16 | · | 8 | -6 | 1 | 18 | · | · | ·
COc1cc2c(c(OC)c1OC)-c1ccc(OC)c(=O)cc1C(NC(C)=O)CC2 (stereo unspecified) | -9 | 45 | -14 | -79 | 24 | 28 | · | · | ·
O=C(Nc1ccc(S(=O)(=O)N2CCN(Cc3ccccc3)CC2)cc1)c1cnccn1 | 9 | 58* | 21 | 15 | 11 | 25 | 60* | 33* | 29*
CCCC(=O)NC(c1cccc([N+](=O)[O-])c1)c1ccc2cccnc2c1O (stereo unspecified) | 32 | · | 20 | 17 | 10 | 11 | · | · | ·
Cc1[nH]c2ccccc2c1C(=O)CSc1nc2cc(S(=O)(=O)N3CCCCC3)ccc2o1 | 7 | 55* | 7 | 19 | 7 | 2 | 42 | 13 | 23
COC(=O)CSc1nnc(-c2ccc(NS(=O)(=O)c3ccc(C)c(C)c3)cc2)o1 | -10 | · | · | -1 | · | · | · | · | ·
CC1CN(C(=O)CCc2cc(C(C)(C)C)c(O)c(C(C)(C)C)c2)CC(C)O1 (stereo unspecified) | -19 | 66* | 0 | 3 | -11 | 22 | 86* | 31* | 29*
Cc1ccc(Nc2nc(-c3c(C)nc4ncccn34)cs2)cc1 | 6 | 57* | -29 | -108 | 14 | 4 | 64* | 62* | -61
O=C(c1ccc(F)cc1)N1CCN(C2CCCCC2)CC1 | -33 | 58* | -47 | 7 | -1 | 3 | 24 | 16 | -17
CNc1ccccc1C(C)(C)c1cc(-c2cccc(Br)c2)no1 | -24 | 71* | -15 | 33 | 10 | 12 | 75* | 17 | 26*
COc1ccc(C(C(=O)NC2CCCCC2)N(C(=O)CCl)c2ccc(OC)cc2)cc1 (stereo unspecified) | · | 84* | -14 | · | 41 | 2 | 33 | 19 | -40
CC(C)n1c(CN(C)Cc2ccccc2)nc2c1c(=O)n(C)c(=O)n2C | 24 | 70* | · | 30 | · | · | 78* | 25 | 48*
Cc1cc(C)cc(N=c2c([N+](=O)[O-])nn(-c3ccc4c(c3)OCCO4)n2O)c1 | 0 | 31 | -7 | 8 | 1 | -6 | · | · | ·
O=C(c1ccc(F)cc1)C1CCN(C(=S)NCC2CCCO2)CC1 (stereo unspecified) | 33 | 63* | -3 | -5 | 27 | -3 | 13 | 10 | 10
COc1ccc(-c2coc3c(C(=O)Nc4cccc(C(C)=O)c4)cccc23)c(C)c1 | -17 | · | -5 | 18 | 0 | -4 | · | · | ·
CCN(CC)S(=O)(=O)c1cc(NC(=O)CNc2cccc(S(=O)(=O)N3CCCC3)c2)ccc1C | · | 72* | 30 | · | 3 | 42 | 66* | 31* | 19
C(#CC1=CCCCC1)CNCc1ccccc1 | -2 | · | · | 9 | · | · | · | · | ·
c1ccc(-c2c[n+]3c(n2-c2ccccc2)SCC3)cc1 | 7 | 59* | 15 | 16 | 13 | -5 | 58* | 17 | 14
Cc1cc(C=C2C(=O)c3ccccc3C2=O)c(C)n1-c1ccc(C(=O)O)cc1 | -14 | 7 | 3 | 7 | -6 | 12 | · | · | ·
CCCNC(=O)c1ccc(N2CCC3(CC2)CC(c2ccccc2)=NO3)c(NC(=O)c2cccc(C)c2)c1 | -3 | 52 | -6 | 10 | -5 | 1 | 25 | 15 | -108
CCC(=O)Nc1cccc(-n2nnnc2SCC(=O)N2CCCCC2)c1 | 9 | 59* | -21 | -12 | -17 | -38 | 7 | 15 | 1
SMILES | NCOA2 inhibitor | Gli-Sufu block | SRC1 inh | COUP-TFII inh | SRC3 inh | NR5A2 inv ag | Gli antag conf | SufuKO cytotox | Wnt3a counter
CCC1(O)CC2CN(CCc3c([nH]c4ccccc34)C(C(=O)OC)(c3cc4c(cc3OC)N(C=O)C3C(O)(C(=O)OC)C(OC(C)=O)C5(CC)C=CCN6CCC43C65)C2)C1 (stereo unspecified) | 5 | 55 | -12 | -81 | 13 | 40 | 63* | 65* | -8
NC(=S)N/N=C/c1ncc(C(F)(F)F)cc1Cl | · | 53 | 19 | · | 22 | 32 | 65* | 28* | 44*
CCn1c2ccccc2c2cc(C=NNC(=O)c3cc(-c4ccc(OC)cc4)n[nH]3)ccc21 | -32 | · | · | -24 | · | · | · | · | ·
Cc1[nH]c(C)c(S(=O)(=O)Nc2cccc(Cl)c2C)c1C(=O)N1CCCC1 | 6 | -2 | -4 | 4 | 5 | 2 | · | · | ·
CC(C)=CCC/C(C)=C/CNC(=O)C[C@H]1C[C@H](C(=O)N2CCOCC2)[C@@]2(C)c3[nH]c4cc(CCC(=O)N(C)C)ccc4c3CCN2C1=O | -10 | 58* | 3 | 13 | -52 | 0 | 66* | 19 | -6
Cc1ccc(NC(=S)Nc2cc(C(=O)O)ccc2N2CC3CC(C2)c2cccc(=O)n2C3)cc1C (stereo unspecified) | -34 | 79* | -12 | -5 | -7 | -28 | -4 | 22 | -7
COC(=O)C(C)Sc1nc2c(cnn2-c2ccccc2)c(=O)[nH]1 (stereo unspecified) | -12 | 2 | 9 | 14 | 15 | 16 | · | · | ·
Cc1ccccc1CNCc1ccc2c(c1)OCO2 | -3 | 51 | -2 | 20 | 9 | 0 | 27 | 4 | 1
COc1ccc(C(C(=O)NC2CCCC2)N(C(=O)c2ccoc2C)c2ccc(C)cc2)cc1 (stereo unspecified) | 5 | -15 | 12 | 3 | 14 | 4 | · | · | ·
